PAX8 reporter: inhibitors of PAX8 transcriptional activity in RMG-I cells; RMG-I TPO-luciferase reporter, SteadyGlo, 24 h; inhibition, % at 12.6 µM; 360,000 tested, 1.2% active;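 active = mean replicate inhibition at least 60% with every replicate also reaching 60%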;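 also: luciferase light reporting Pax8 driven TPO promoter activity; plate controls were median of neutral control wells for no effect and mitoxantrone controls for full effect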
Shn3 inh set2: inhibitors of Schnurri-3 3'UTR reporter in osteoblasts; Clone20 osteoblast Shn3 3'UTR firefly luciferase, 24 h; 360,000 tested, 0.52% active; AID 588674; inhibition, % at 12.5 µM;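 active = mean inhibition of at least 75% with every replicate also reaching 75%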;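 also: 0% = median of neutral control wells and 100% = pilot-screen positive control compound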
MITF TRPM1 inh: reduces MITF-dependent TRPM1 promoter luciferase signal; SK-MEL-5 TRPM1 promoter luciferase, 24 h; inhibition, % at 12.5 µM; 330,000 tested, 0.83% active; AID 488899;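 active = mean inhibition across replicates of 60% or more, whatever share of single replicates reaches that level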
LMP1 NFkB inh: inhibitors of Epstein-Barr LMP1-induced NF-kappaB reporter | LMP1-induced NF-kappaB luciferase reporter cells, luminescence | inhibition, % at 12.5 µM | 350,000 tested, 0.69% active; in the data active = inhibition above about 41%;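 also: 0% = neutral control wells and 100% = reference inhibitor control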
LGR2 inh: blocks bursicon-induced cAMP signaling via Drosophila LGR2. HEK293 LGR2, CRE-luciferase, bursicon-stimulated, 4 h. inhibition, % at 9.99 µM. 380,000 tested, 0.35% active;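 active = drop in luminescence signal, shown as inhibition above about 50% in the replicate tests, limit read from the data, passing the limit was not always enough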;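 also: agonist challenge used bursicon conditioned medium at about half maximal strength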
EWS-Fli inh: inhibitors of EWS/Fli oncoprotein transcriptional activity. AID 651661. A673 NR0B1-luciferase reporter, viability-normalised. inhibition, % at 12.6 µM. 350,000 tested, 0.67% active;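 active = mean inhibition of at least 50% after viability correction, with every replicate also passing that limit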;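 also: firefly luciferase signal divided by Alamar Blue viability fluorescence both relative to DMSO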
* hit, by the source's call; ? = inconclusive; . = no result given. Compounds with a hit are over-represented: about 2.2% of the library has one in this group of screens.

SMILES | PAX8 reporter | Shn3 inh set2 | MITF TRPM1 inh | LMP1 NFkB inh | LGR2 inh | EWS-Fli inh
COC(=O)C1=C(c2cc3ccccc3s2)C[C@@H]2CC[C@H]1N2C(=O)NCc1ccc(C(F)(F)F)cc1 | 66.5* | 55.2 | 1.1 | -6.0 | 37.8 | 7.4
C[C@]12CC[C@H](O)C[C@@H]1CC[C@H]1[C@H]3CCC(=O)[C@@]3(C)CC[C@@H]12 | 8.7 | 33.4 | . | 0.9 | 2.6 | 5.4
C[N+]1(C)[C@@H]2CC[C@H]1CC(OC(=O)C(CO)c1ccccc1)C2 (some centres not stated) | -5.3 | -3.5 | -10.1 | 80.0* | 2.5 | -13.6
CC(=O)[C@H]1CCC2C3CC[C@H]4C[C@@H](O)CC[C@]4(C)C3CC[C@@]21C (some centres not stated) | -21.8 | 10.7 | 0.0 | 1.4 | -10.5 | 9.4
O=c1[nH]c2ccccc2n1C1CCN(C(c2nnnn2-c2ccc3c(c2)OCCO3)C2CC2)CC1 (configuration not stated) | 86.2* | 12.2 | . | . | 10.3 | 8.1
COc1c(O)cc2c(c1OC)-c1ccc(SC)c(=O)cc1C(NC(C)=O)CC2 (configuration not stated) | ? | -8.6 | 35.0 | 1.0 | -53.1 | 34.1
N#Cc1ccc(-c2ccc([C@H]3[C@@H](CO)N4CCCCN(C(=O)Cc5ccccc5)C[C@H]34)cc2)cc1 | 18.1 | . | . | . | 5.8 | 0.4
Cc1ccc(-c2cc(-c3ccc(C)cc3)[n+](-c3ccc(C(=O)[O-])cc3)c(-c3ccc(C)cc3)c2)cc1 | -2.8 | -19.2 | 11.8 | -1.4 | 0.6 | -4.7
Cc1ccc(-c2cc(-c3ccccc3)cc(-c3ccccc3)[n+]2-c2ccccc2)cc1 | 95.3* | 97.8* | 103.3* | 32.1 | -1.9 | 61.0*
CCCNC(=O)[C@H]1[C@H](CO)[C@H]2Cn3c(cccc3=O)[C@H]2N1CC | . | . | . | . | 5.8 | 6.8
CC(=O)O[C@H]1CCC2C3CC[C@H]4[C@@H](O)[C@H](O)CC[C@]4(C)C3CC[C@@]21C (some centres not stated) | -3.6 | 96.2* | 5.3 | 0.5 | 25.6 | -9.2
CN(C)c1ccc(-[n+]2c(-c3ccccc3)cc(-c3ccccc3)cc2-c2ccccc2)cc1 | 88.1* | 94.1* | 92.5* | 33.8 | 20.4 | 52.5*
CC(=O)OCC12CC(OC(=O)CC(C)C)C(C)=CC1OC1C(O)C(OC(C)=O)C2(C)C12CO2 (configuration not stated) | 102.4* | 93.2* | 87.1* | 88.4* | 101.3* | 44.4
COc1cc2c(c(OC)c1OC)-c1ccc(O)cc1[C@@H](NC(C)=O)CC2 | 90.0* | 21.2 | 65.1* | 8.5 | 0.8 | 51.4*
CCOC(=O)c1ccc(-[n+]2c(-c3ccccc3)cc(-c3ccccc3)cc2-c2ccccc2)cc1 | . | . | 76.9* | 37.8 | . | .
O=S1(=O)N(CCN2CC=C(c3c[nH]c4cc(F)ccc34)CC2)c2cccc3c2N1CCC3 | 85.0* | 0.2 | 15.3 | -0.1 | 10.7 | 12.8
O=c1[nH]c2ccccc2n1C1CCN(C(c2cccs2)c2nnnn2-c2ccc3c(c2)OCCO3)CC1 (configuration not stated) | 95.9* | 61.0 | . | . | 22.9 | 46.2
CCCNC(=O)N1[C@@H]2c3ccc(-c4cccc(C(=O)N(C)C)c4)c(=O)n3C[C@H]1[C@H](CO)[C@H]2C(=O)O | -7.8 | . | . | . | 2.0 | 0.6
c1ccc2c(c1)[nH]c1cnccc12 | -13.1 | 8.6 | -5.3 | -4.7 | -3.6 | -5.9
CC=Cc1ccc2n(c1=O)C[C@@H]1[C@@H](CO)[C@H](C(=O)OC)[C@H]2N1CC1CCCCC1 (mixture of isomers) | -1.7 | . | . | . | 21.5 | 0.2
COc1ccc(CCNC2CCCCC2)cc1 | 7.4 | -23.8 | 4.6 | -7.1 | -12.4 | 7.0
Cc1ccc(-c2cc(-c3ccc(C)cc3)[n+](-c3ccccc3)c(-c3ccc(C)cc3)c2)cc1 | . | 94.2* | 102.2* | 44.5* | . | .
O=C(Cc1cccnc1)N1CCCCN2[C@@H](CO)[C@H](c3ccc(/C=C/c4ccccc4)cc3)[C@@H]2C1 | -27.0 | . | . | . | 2.6 | -6.6
COC(=O)[C@H]1[C@H](CO)[C@H]2Cn3c(ccc(-c4cccc(F)c4)c3=O)[C@@H]1N2C(=O)CC1CC1 | . | . | . | . | -6.2 | -9.6
CC(C)CC#Cc1ccc([C@@H]2[C@H]3CN(C(=O)Cc4ccccn4)CCCCN3[C@H]2CO)cc1 | -1.9 | . | . | . | 6.7 | 19.8
SMILES | PAX8 reporter | Shn3 inh set2 | MITF TRPM1 inh | LMP1 NFkB inh | LGR2 inh | EWS-Fli inh
CC12CCC(=O)C=C1CCC1C2CCC2(C)C(O)CCC12 (configuration not stated) | . | 6.3 | 13.6 | 4.6 | -6.6 | 7.5
COc1ccc(C[C@H]2NC[C@H](O)[C@H]2OC(C)=O)cc1 | 102.8* | 93.9* | 82.9* | 90.6* | . | 66.2*
Cc1ccc(C(O)(c2ccc(C)c(C)c2)C2CN3CCC2CC3)cc1C (configuration not stated) | 21.3 | -7.9 | 82.5* | 2.3 | 15.1 | 10.4
COc1ccc(C=C2C(=O)NC(=S)NC2=O)cc1 | -12.9 | 8.9 | 5.8 | -2.3 | -4.7 | 0.3
C[n+]1c(-c2ccccc2)cc(-c2ccc(Cl)cc2)cc1-c1ccccc1 | ? | 8.8 | 43.8 | 1.4 | 22.8 | 10.6
COC(=O)[C@@H]1[C@@H](CO)[C@@H]2Cn3c(ccc(-c4cccc(C(=O)N(C)C)c4)c3=O)[C@H]1N2CC1CC1 | -8.9 | . | . | . | 6.2 | -6.3
COc1cc2c(c(OC)c1OC)-c1ccc(O)cc1C(NC(C)=O)CC2 (configuration not stated) | 79.8* | 25.1 | 61.3* | -4.5 | 16.9 | 24.6
CCCNC(=O)[C@@H]1[C@@H](CO)[C@@H]2Cn3c(cccc3=O)[C@@H]2N1CC | . | . | . | . | -1.6 | 2.0
C[N+]1(C)C2CCC1CC(OC(=O)C(CO)c1ccccc1)C2 (configuration not stated) | -17.5 | -3.8 | 14.0 | 1.5 | -66.4 | 13.1
C[C@H]1C[C@@H](C)C(=O)[C@@H]([C@H](O)CC2CC(=O)NC(=O)C2)C1 | . | 90.1* | . | 73.5* | 94.8* | 38.9
C[C@H]1CCC/C=C/[C@@H]2C[C@H](O)C[C@H]2[C@@H](O)/C=C/C(=O)O1 | 118.9* | 88.3* | 88.7* | -48.8 | 28.0 | 72.7*
O=C1NC(=S)NC(=O)C1=Cc1cccc2cc3ccccc3cc12 | -5.3 | 99.3* | 97.6* | 7.3 | 4.0 | -14.7
CCCN1[C@@H]2c3ccc(-c4cccc(C(=O)N(C)C)c4)c(=O)n3C[C@H]1[C@H](CO)[C@H]2C(=O)OC | -5.6 | . | . | . | 1.1 | 12.5
C=CC[C@@H](CC/C=C/C=C/CC/C=C\[C@@H]1CSC([C@@H]2C[C@@H]2C)=N1)OC | . | 13.8 | 67.4* | 14.4 | . | .
CN1CN(c2ccccc2)C2(CCN(CCCSc3ccccc3NC(=O)/C=C/c3ccccc3)CC2)C1=O | 6.5 | 58.9 | 68.9* | 10.6 | 16.5 | -11.9
c1ccc(-c2cc(-c3ccccc3)[n+](-c3ccccc3)c(-c3ccccc3)c2)cc1 | 96.2* | 16.3 | 92.4* | 38.9 | 102.5* | 68.9*

Bioassay records (PubChem)
